Common to all, as to assay: DAPPL (digital affinity profiling via proximity ligation, sequencing); 10 mM Tris-HCl pH 7.5, 50 mM NaCl, 1 mM DTT, 4% glycerol, room temperature, 30 min; GST-TFs on glutathione beads, 16-mer random dsDNA library, 0.1% formaldehyde crosslink after washing; high values mean tight binding
Common to all, as to settings: protein: recombinant; tags: N-terminal GST; dsDNA, one strand shown

In one assay the target is T1, FLI1 (Homo sapiens, UniProt Q01543 1-452).
T1 sequence: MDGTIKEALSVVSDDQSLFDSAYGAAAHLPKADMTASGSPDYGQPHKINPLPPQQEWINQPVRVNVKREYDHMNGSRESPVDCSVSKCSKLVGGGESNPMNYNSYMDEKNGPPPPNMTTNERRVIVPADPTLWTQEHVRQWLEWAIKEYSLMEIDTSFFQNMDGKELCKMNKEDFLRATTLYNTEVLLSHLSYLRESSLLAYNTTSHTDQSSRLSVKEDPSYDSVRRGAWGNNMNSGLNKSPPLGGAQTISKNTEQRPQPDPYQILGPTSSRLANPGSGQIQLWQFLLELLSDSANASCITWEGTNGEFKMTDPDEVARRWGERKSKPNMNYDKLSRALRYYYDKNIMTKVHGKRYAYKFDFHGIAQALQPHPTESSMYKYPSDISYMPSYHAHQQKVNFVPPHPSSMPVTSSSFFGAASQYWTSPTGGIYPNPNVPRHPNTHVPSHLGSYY
In outline: (§1)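 Binding signal is each hexamer's read frequency for a factor divided by its frequency in the tag-only sample. The factors were GST-fused human transcription factors from yeast, captured on glutathione beads, DNA-barcoded and pooled with that sample. Pools were incubated with 200 nmole of a random double-stranded 16-mer DNA library in Tris/NaCl/DTT/glycerol buffer at room temperature for 30 min, then washed, crosslinked with 0.1% formaldehyde, proximity-ligated with BsaI/T4 ligase (1 h, 37 °C), PCR-amplified and sequenced on an Illumina NextSeq500.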

For another assay, the target named is T2, ELK1 (Homo sapiens, UniProt P19419 1-428).
T2 sequence: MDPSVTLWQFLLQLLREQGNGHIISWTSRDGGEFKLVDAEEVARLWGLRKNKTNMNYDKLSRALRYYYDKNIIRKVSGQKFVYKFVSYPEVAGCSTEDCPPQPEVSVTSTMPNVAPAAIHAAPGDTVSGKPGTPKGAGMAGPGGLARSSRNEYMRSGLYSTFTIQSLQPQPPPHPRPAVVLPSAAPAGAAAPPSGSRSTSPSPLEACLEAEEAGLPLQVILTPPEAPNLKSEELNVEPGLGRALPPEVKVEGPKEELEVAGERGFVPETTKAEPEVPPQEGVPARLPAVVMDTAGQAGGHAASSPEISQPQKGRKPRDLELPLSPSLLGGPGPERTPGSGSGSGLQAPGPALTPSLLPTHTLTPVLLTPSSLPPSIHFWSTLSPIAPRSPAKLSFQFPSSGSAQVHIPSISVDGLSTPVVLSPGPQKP
A digest of the protocol: as §1

The target in another assay is T3, GABPA (Homo sapiens, UniProt Q06546 1-454).
T3 sequence: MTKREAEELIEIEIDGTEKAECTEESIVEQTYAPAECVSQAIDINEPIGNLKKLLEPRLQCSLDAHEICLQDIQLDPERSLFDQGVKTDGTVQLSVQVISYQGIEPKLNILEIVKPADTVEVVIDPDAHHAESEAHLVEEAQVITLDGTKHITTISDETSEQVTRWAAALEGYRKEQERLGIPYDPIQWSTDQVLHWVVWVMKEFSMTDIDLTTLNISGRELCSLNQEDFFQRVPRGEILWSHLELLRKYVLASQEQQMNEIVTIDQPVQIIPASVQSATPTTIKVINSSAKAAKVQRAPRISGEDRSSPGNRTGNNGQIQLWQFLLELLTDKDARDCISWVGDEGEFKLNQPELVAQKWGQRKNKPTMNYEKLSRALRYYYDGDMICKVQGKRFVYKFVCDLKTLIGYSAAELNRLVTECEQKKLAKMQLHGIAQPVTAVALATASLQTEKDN
In outline:
as §1

The target in a further assay is T4, ERG (Homo sapiens, UniProt P11308 1-479).
T4 sequence: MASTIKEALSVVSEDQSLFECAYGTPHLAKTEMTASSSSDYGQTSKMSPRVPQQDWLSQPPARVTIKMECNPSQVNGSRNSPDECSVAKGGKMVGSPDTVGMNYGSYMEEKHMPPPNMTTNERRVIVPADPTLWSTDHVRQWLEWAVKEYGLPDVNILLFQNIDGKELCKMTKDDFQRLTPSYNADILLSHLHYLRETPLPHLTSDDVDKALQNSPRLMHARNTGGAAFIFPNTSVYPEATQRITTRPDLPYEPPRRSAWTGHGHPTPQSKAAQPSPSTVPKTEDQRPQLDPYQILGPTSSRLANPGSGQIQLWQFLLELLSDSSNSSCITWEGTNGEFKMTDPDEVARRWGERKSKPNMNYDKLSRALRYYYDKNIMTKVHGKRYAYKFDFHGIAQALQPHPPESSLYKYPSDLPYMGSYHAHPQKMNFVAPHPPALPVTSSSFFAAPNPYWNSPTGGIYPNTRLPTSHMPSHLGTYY
In outline:
as §1

The target in a further assay is ELF1 (Homo sapiens, UniProt P32519 1-619). A digest of the protocol: as §1
Chain of ELF1 (P32519 whole entry): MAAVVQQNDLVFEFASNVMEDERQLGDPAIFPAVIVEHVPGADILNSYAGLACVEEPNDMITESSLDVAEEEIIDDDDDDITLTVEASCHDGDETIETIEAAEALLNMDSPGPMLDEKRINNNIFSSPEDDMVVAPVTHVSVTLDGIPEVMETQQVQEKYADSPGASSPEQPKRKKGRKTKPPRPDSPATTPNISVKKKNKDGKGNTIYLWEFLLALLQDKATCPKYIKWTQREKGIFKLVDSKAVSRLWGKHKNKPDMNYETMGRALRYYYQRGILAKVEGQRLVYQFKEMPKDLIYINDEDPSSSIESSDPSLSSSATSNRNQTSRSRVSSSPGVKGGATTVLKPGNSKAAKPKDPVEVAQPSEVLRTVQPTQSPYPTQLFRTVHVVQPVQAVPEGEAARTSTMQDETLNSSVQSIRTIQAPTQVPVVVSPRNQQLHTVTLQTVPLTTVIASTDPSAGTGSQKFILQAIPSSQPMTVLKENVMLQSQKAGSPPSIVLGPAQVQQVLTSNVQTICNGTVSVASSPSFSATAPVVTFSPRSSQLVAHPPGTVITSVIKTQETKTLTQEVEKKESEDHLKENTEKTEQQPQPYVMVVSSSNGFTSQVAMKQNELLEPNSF
The next assay deals with T5, EHF (Homo sapiens, UniProt Q9NZC4 1-300).
T5 sequence: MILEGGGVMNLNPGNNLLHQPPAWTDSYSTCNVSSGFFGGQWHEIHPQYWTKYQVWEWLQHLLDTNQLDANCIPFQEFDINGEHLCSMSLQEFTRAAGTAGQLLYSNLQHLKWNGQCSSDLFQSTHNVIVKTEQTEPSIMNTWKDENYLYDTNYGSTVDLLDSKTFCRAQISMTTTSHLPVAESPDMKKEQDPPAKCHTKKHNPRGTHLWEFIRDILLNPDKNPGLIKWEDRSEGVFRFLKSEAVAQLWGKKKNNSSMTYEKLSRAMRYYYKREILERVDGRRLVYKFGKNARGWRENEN
In outline: as §1

Another assay concerns the target SPI1 (Homo sapiens, UniProt P17947 1-270). In outline: as §1
A further assay deals with SPIB (Homo sapiens, UniProt Q01892 1-262). In outline: as §1
Chain of SPIB (Q01892 whole entry): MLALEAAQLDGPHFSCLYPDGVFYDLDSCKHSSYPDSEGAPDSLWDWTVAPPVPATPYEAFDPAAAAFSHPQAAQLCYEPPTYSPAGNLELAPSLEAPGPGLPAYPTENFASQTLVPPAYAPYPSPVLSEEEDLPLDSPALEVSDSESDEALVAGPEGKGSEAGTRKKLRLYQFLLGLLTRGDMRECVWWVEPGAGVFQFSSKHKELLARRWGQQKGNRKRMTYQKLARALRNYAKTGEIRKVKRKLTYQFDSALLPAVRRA
The target in another assay is T6, ELK3 (Homo sapiens, UniProt P41970 1-407).
T6 sequence: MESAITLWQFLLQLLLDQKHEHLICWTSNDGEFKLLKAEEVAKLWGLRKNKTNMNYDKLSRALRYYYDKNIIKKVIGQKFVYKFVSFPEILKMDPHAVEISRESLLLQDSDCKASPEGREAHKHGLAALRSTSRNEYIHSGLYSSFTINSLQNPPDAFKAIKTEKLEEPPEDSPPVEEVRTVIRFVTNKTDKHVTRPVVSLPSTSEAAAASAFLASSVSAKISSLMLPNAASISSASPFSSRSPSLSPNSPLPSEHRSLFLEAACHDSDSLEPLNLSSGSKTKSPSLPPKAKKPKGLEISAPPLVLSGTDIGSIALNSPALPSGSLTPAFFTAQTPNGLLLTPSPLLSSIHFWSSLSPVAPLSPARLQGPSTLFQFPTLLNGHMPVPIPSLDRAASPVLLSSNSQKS
A digest of the protocol:
as §1

In another assay the target is T7, FEV (Homo sapiens, UniProt Q99581 1-238).
T7 sequence: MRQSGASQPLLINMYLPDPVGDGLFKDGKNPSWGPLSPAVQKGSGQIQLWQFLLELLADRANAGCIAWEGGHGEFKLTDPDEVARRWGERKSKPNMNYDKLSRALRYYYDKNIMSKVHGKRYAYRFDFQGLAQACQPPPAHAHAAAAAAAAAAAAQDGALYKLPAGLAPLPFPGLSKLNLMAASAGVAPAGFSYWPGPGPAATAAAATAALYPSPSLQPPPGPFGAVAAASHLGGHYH
A digest of the protocol: as §1

The target in another assay is ETV5 (Homo sapiens, UniProt P41161 1-510). In outline:
as §1

The target of another assay is T8, SPIC (Homo sapiens, UniProt Q8N5J4 1-248).
T8 sequence: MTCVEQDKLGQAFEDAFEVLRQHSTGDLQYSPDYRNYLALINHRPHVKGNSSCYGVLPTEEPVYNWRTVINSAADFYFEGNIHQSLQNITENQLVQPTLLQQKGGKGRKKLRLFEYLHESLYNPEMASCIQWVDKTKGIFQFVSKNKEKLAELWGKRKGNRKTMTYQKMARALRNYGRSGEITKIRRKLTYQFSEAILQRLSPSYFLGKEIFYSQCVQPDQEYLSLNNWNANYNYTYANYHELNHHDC
A digest of the protocol:
as §1

A further assay addresses ELF4 (Homo sapiens, UniProt Q99607 1-663). In outline:
as §1

The target of another assay is T9, ELK4 (Homo sapiens, UniProt P28324-2 1-405).
T9 sequence: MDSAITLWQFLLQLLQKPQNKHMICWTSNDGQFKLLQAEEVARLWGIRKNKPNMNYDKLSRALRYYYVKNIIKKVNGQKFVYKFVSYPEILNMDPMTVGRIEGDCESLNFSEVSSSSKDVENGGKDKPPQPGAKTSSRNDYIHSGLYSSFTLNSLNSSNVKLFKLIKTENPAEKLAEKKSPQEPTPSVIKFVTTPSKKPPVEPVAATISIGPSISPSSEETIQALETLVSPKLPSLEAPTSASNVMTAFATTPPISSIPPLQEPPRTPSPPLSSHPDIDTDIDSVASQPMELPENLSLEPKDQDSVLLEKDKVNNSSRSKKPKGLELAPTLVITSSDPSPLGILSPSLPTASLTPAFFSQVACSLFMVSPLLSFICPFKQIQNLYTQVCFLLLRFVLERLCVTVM
A digest of the protocol:
as §1

A further assay concerns the target T10, ETV2 (Homo sapiens, UniProt O00321 1-342).
T10 sequence: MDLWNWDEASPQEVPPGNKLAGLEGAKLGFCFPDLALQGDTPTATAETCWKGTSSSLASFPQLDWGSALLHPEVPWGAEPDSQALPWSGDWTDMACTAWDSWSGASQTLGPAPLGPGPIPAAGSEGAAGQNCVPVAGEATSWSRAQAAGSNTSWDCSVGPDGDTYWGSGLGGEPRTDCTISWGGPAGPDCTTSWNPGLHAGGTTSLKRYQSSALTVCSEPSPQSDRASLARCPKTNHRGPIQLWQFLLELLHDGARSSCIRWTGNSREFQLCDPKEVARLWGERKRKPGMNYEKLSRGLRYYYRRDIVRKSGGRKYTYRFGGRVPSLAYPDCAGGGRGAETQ
A digest of the protocol: as §1

The target in the next assay is T11, ELF3 (Homo sapiens, UniProt P78545 1-371).
T11 sequence: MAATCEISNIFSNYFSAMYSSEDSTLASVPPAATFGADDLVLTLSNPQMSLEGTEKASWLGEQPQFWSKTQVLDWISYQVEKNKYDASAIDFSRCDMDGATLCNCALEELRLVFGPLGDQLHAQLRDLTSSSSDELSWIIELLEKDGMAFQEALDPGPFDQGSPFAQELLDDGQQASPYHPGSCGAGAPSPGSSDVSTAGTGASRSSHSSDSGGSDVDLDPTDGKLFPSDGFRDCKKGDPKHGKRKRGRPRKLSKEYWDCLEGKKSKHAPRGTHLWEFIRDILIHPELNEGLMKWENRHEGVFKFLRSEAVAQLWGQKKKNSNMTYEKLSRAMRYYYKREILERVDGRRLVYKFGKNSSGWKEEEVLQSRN
In outline: as §1

For a further assay, the target named is CRX (Homo sapiens, UniProt O43186 1-299). In outline:
as §1

For a further assay, the target named is ETV1 (Homo sapiens, UniProt P50549 1-477). In outline: as §1
Chain of ETV1 (P50549 whole entry): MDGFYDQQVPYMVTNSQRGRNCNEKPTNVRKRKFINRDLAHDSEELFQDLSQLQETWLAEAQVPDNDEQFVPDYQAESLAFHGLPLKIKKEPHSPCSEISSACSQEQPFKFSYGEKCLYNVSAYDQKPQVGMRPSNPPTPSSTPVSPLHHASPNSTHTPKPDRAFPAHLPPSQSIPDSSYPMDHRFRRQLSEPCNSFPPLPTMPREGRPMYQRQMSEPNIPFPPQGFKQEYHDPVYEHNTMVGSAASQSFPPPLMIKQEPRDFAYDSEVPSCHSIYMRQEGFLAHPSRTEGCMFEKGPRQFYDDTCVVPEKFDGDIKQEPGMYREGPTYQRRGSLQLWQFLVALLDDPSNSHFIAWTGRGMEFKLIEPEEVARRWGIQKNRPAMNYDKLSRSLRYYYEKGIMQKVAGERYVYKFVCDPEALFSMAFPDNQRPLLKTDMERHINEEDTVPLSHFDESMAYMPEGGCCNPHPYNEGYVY

Chain of ETV5 (P41161 whole entry): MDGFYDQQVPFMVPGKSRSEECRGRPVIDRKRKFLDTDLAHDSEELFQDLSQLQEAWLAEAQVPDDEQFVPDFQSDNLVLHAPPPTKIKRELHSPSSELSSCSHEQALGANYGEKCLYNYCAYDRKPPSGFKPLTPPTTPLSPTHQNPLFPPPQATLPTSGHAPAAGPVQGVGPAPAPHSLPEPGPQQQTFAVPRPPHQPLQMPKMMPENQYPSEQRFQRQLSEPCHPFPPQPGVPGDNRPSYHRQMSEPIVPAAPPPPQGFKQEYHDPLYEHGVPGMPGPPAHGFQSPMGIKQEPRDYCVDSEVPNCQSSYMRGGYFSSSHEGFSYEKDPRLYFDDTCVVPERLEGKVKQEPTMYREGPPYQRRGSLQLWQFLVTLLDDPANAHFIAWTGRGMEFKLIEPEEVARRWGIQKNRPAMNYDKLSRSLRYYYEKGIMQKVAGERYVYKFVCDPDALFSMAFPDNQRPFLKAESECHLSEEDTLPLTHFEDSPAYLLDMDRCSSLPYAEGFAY
Chain of ELF4 (Q99607 whole entry): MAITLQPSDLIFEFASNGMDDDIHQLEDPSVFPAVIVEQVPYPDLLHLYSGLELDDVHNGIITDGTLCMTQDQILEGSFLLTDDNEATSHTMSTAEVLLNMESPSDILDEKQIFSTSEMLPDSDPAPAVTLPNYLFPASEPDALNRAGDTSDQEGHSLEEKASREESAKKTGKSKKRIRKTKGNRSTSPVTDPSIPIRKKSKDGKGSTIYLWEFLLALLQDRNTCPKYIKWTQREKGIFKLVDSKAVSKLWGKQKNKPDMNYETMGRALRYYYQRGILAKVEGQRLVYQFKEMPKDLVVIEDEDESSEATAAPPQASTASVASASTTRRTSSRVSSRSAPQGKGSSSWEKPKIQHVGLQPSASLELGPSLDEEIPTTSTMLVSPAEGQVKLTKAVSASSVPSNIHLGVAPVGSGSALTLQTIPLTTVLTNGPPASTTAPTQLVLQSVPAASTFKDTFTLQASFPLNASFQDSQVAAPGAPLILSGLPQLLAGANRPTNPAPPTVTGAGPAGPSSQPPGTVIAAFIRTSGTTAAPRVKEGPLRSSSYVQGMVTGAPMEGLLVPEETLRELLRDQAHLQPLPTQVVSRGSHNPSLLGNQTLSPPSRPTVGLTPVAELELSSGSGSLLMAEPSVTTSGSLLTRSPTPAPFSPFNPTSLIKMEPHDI
Chain of CRX (O43186 whole entry): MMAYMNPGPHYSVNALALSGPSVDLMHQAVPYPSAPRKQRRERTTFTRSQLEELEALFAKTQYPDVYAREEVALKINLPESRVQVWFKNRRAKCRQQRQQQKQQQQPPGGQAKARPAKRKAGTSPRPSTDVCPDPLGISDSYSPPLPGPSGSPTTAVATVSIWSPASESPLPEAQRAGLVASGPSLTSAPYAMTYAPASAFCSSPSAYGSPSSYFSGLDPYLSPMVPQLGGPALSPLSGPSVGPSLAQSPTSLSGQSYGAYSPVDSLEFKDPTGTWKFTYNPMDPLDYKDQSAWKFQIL

On to TGATGT, for which the binding signal in the assay with FLI1 is 1.31 fold enrichment (6-mer frequency, TF over GST control); with ELK1, 1.31 fold enrichment (6-mer frequency, TF over GST control); with GABPA, 1.19 fold enrichment (6-mer frequency, TF over GST control); with ERG, 1.13 fold enrichment (6-mer frequency, TF over GST control); with ELF1 it was 1.26 fold enrichment (6-mer frequency, TF over GST control); with EHF it was 1.14 fold enrichment (6-mer frequency, TF over GST control). For the same sequence, the binding signal was 1.25 fold enrichment (6-mer frequency, TF over GST control) with SPI1; 1.41 fold enrichment (6-mer frequency, TF over GST control) with SPIB; 1.12 fold enrichment (6-mer frequency, TF over GST control) with ELK3; 1.26 fold enrichment (6-mer frequency, TF over GST control) in the assay with FEV; 1.22 fold enrichment (6-mer frequency, TF over GST control) with ETV5; 1.11 fold enrichment (6-mer frequency, TF over GST control) with SPIC. The binding signal with ELF4 was 1.32 fold enrichment (6-mer frequency, TF over GST control); with ELK4, 1.31 fold enrichment (6-mer frequency, TF over GST control); with ETV2, 1.26 fold enrichment (6-mer frequency, TF over GST control); in the assay with ELF3, 1.21 fold enrichment (6-mer frequency, TF over GST control); in the assay with CRX it was 1.05 fold enrichment (6-mer frequency, TF over GST control); with ETV1, 1.26 fold enrichment (6-mer frequency, TF over GST control).

In the case of TTGTTG, the binding signal with FLI1 was 1.03 fold enrichment (6-mer frequency, TF over GST control); with ELK1 it was 1.12 fold enrichment (6-mer frequency, TF over GST control); with GABPA it was 1.07 fold enrichment (6-mer frequency, TF over GST control); in the assay with ERG it was 1.1 fold enrichment (6-mer frequency, TF over GST control); with ELF1 it was 1.14 fold enrichment (6-mer frequency, TF over GST control); in the assay with EHF it was 1.12 fold enrichment (6-mer frequency, TF over GST control). Further, the binding signal with SPI1 is 1.15 fold enrichment (6-mer frequency, TF over GST control); with SPIB, 1.05 fold enrichment (6-mer frequency, TF over GST control); with ELK3 it was 1.12 fold enrichment (6-mer frequency, TF over GST control); in the assay with FEV it was 1.01 fold enrichment (6-mer frequency, TF over GST control); in the assay with ETV5, 1.08 fold enrichment (6-mer frequency, TF over GST control); with SPIC, 1.19 fold enrichment (6-mer frequency, TF over GST control). In addition, the binding signal in the assay with ELF4 is 1.21 fold enrichment (6-mer frequency, TF over GST control); with ELK4, 1.19 fold enrichment (6-mer frequency, TF over GST control); in the assay with ETV2, 1.09 fold enrichment (6-mer frequency, TF over GST control); with ELF3, 1.15 fold enrichment (6-mer frequency, TF over GST control); in the assay with CRX, 1.09 fold enrichment (6-mer frequency, TF over GST control); in the assay with ETV1, 1.21 fold enrichment (6-mer frequency, TF over GST control).

Values taken from publication PMC7862700, “An all-to-all approach to the identification of sequence-specific readers for epigenetic DNA modifications on cytosine”.
